Data on 97 compounds can be found in PubChem BioAssay AID1445 (SRMLSC, 2008).

Among all 220,000 compounds or so, about 910 (0.41%) were called active. The entries come from a sample that favours actives as a whole. Entries with a potency or affinity are not part of this list. Values without a mark were called inactive.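 How the source made its calls: active means primary inhibition above the hit cutoff, then over 50% inhibition at one or more dose response concentrations (cut at about 23% in these data, passing the limit was not always enough); inconclusive means conflicting primary data, or primary hits not chosen for dose response; inactive means low primary inhibition, or under 50% at every dose.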

Sequence of Aminopeptidase N (Plasmodium falciparum (isolate 3D7)) (O96935 whole entry, looked up): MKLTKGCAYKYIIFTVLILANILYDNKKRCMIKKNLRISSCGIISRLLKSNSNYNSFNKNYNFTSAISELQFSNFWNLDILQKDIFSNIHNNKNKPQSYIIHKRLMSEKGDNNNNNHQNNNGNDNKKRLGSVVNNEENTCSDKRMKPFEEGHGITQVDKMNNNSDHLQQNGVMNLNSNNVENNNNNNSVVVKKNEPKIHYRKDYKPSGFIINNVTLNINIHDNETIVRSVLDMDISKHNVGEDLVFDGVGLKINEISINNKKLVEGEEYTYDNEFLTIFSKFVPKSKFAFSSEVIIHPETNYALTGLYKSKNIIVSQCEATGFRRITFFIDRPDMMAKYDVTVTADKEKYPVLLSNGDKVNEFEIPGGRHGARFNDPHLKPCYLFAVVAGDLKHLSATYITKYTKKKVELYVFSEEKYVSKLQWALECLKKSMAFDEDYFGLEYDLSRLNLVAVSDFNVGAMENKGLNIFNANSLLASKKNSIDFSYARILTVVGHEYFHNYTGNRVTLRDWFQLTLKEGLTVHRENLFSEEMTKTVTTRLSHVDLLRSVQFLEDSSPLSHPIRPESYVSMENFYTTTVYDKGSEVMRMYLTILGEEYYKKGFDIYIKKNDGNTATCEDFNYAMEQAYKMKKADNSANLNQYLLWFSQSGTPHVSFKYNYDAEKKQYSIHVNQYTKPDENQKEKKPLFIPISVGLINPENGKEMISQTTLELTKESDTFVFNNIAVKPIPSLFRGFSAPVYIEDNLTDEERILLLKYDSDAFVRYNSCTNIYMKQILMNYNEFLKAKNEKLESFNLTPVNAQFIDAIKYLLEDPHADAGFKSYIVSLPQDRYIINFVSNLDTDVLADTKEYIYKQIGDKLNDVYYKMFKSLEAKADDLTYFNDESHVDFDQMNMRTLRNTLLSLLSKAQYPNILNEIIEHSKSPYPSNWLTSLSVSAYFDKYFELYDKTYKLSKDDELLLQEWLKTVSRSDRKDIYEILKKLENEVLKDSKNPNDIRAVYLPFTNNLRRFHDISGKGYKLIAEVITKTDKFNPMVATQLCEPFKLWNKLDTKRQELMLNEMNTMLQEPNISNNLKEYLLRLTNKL

This assay addresses Aminopeptidase N (Plasmodium falciparum (isolate 3D7)) (UniProt O96935). Put plainly: malaria alanyl aminopeptidase activity blockers – biochemical, fluorogenic H-Leu-NHMec substrate, 1536-well (AID 1445).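 Further: plate controls were DMSO full reaction for no effect and no enzyme background for full effect.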 Conditions: recombinant M1AAP, H-Leu-NHMec fluorogenic kinetic assay; at 30 µM, active compounds read high unless noted.
By inhibition is commonly meant the relative decrease from the control value, in per cent. Consider `Cc1ccc(-c2nc(N=Nc3ccc(O)cc3)n[nH]2)cc1`, for which the inhibition was 15.9%.
The same measure for `C/C(=N\NC(=O)COc1ccc(C(C)(C)C)cc1)c1ccc(OC(F)F)cc1`: 6.66%; for `COC(=O)CN1C(=O)C2(C(C#N)=C(N)Oc3cc(C)oc(=O)c32)c2ccccc21` (configuration not stated): 1.21%; for `COc1ccc(NC(=O)CSc2c(C)n[nH]c2C)cc1`: 0.25%.
The same measure for `COc1ccc(C2CC(c3c(-c4ccccc4)c4cc(Cl)ccc4[nH]c3=O)=NN2S(C)(=O)=O)cc1` (configuration not stated): 2.82%; for `CC(=O)N(C(C)=O)N1C(=O)/C(=C/c2ccc(Cl)cc2)SC1=S`: 29.5%; for `Cc1ccc(C)c(Oc2coc3cc(OCC(=O)Nc4ccccc4C(C)C)ccc3c2=O)c1`: 2.02%.
For `Nc1cc(N)nc(SCc2cccnc2)n1`, the inhibition was -6.1%.
The same measure for `CC(/C=C1\SC(=S)N(NC(=O)c2ccc(O)cc2)C1=O)=C\c1ccccc1`: 4.4%; for `CC(=O)Nc1c(C(=O)c2ccccc2)oc2ccccc12`: 10.6%; for `O=C(Nn1cc(C(=O)Nc2ccc(F)cc2F)c2ccccc2c1=O)c1cnccn1`: 5.45%.
Regarding `CC(=O)COC(=O)C1CC(=O)N(c2ccc(C)c(C)c2)C1` (configuration not stated), the inhibition was 3.99%.
The same measure for `CC(=O)c1sc(-c2ccccc2)cc1NS(=O)(=O)c1ccccc1`: -0.36%.
Under `Cc1ccc2c(CN3C(=O)NC4(CCCCC4)C3=O)cc(=O)oc2c1C` stands 8.97%; under `Cc1cc2cc(C(c3nnnn3Cc3ccco3)N3CCc4ccccc43)c(=O)[nH]c2cc1C` (configuration not stated), 21.9%; under `Cc1nc2ccccc2c2oc(C(=O)N3CCN(C(=O)c4ccco4)CC3)cc12`, 25.5% (active).
For the compound `O=C(CSc1nnc(-c2cccs2)o1)OCc1ccccc1`, the inhibition is 5.09%.
For `CCOCc1nnc(NC(=O)c2ccc(NC(C)=O)cc2)s1`, the inhibition was 1.45%.
Under `CCOC(=O)CC(NC(=O)c1ccc(C)cc1)c1ccc(OC)cc1` (configuration not stated) stands 5.77%; under `COc1ccc(/C(C)=N\Nc2nc(-c3ccc(Cl)cc3)cc(C(F)(F)F)n2)cc1OC`, -2.08%.
For the compound `O=C(COC(=O)c1ccncc1)NCCCc1ccccc1`, the inhibition is 2.54%.
As for `CC(=O)N1CCN(c2ccc([N+](=O)[O-])cc2)CC1`, the inhibition was 3.7%.
On to `Clc1ccc(N2N=C(c3cccs3)CC2c2ccco2)cc1` (configuration not stated), for which the inhibition is 4.39%.
The same measure for `CC(C)NCc1c(O)c(Br)cc2oc3c(c12)CCCC3`: 9.95%.
The same measure for `CSc1nc2c(c(=O)n1-c1ccccc1)SCC2`: 9.44%; for `O=C(/C(=C/O)N=Nc1ccc(Cl)cc1)c1ccncc1`: 0.62%.
Under `COC(=O)Cc1[nH]n(-c2ccccc2)c(=O)c1C=Nc1ccc(C)cc1` stands -0.62%; under `COc1ccc(C(=O)NCCCN2CCOCC2)cc1S(=O)(=O)N1CCCc2ccccc21`, -1.32%.
Regarding `CC(=O)Nc1ccc(S(=O)(=O)NNC2=NS(=O)(=O)c3ccccc32)cc1`, the inhibition is 5.01%.
Under `Cc1cc(C)c2c(-n3cccc3)c(C(=O)O)sc2n1` stands 12.2%; under `O=C(Nc1nc2nc(-c3ccccc3)cc(=O)n2[nH]1)c1ccccc1`, -0.35%; under `CC(Oc1cc(F)ccc1[N+](=O)[O-])C(=O)N(C)CC(=O)Nc1ccccc1C(F)(F)F` (configuration not stated), 7.16%.
On to `COc1cc(C(N)=O)cc(Br)c1OC`, for which the inhibition is 23.4% (active).
Turning to `COC(=O)/C=C/c1ccsc1NC(C)=O`, the inhibition was 7.35%.
The same measure for `CCc1cccc(C)c1NC(=O)COC(=O)c1ccc2c(c1)S(=O)(=O)c1ccccc1C2=O`: 1.58%; for `CCOCCCNC(=O)CCC(=O)NNc1nc2ccccc2c2nc(C)nn12`: 1.55%.
The same measure for `C=CCn1c(CNc2ccc(C)cc2)nnc1SCC(=O)N/N=C/c1ccc(O)cc1O`: 37% (active); for `CN(Cc1cnccn1)Cc1nc(Cc2cccc(F)c2)no1`: 2.76%; for `CCOC(=O)c1c(C)c2c(n1C)CCC/C2=N\O`: 5.95%.
The same measure for `CCOC(=O)c1cc(-c2cccc([N+](=O)[O-])c2)on1`: 7.98%; for `Cc1ccc(S(=O)(=O)Nc2nc3ccccc3nc2NCc2ccco2)cc1`: 10.1%; for `O=C1OC(c2cccs2)=N/C1=C\c1ccc(-c2ccccc2Cl)o1`: 15.5%.
As for `Cc1ccc(C(=O)Nc2c(-c3cccs3)c(=O)c3ccccc3n2C)cc1`, the inhibition is 5.78%.
Regarding `NC(=O)c1c(NC(=O)COC(=O)c2ccc(S(=O)(=O)Nc3ccccc3)cc2)sc2c1CCCC2`, the inhibition was 6.65%.
With `O=C1N(Cc2ccccc2)CCCC12CCCN(Cc1ccccc1)C2=O`, the inhibition is 8.22%.
Under `Cc1ccc(-c2ccc(/C=N\NC(=O)c3cc4c(ccc5ccccc54)o3)o2)cc1[N+](=O)[O-]` stands 2.34%; under `Cc1ccc(-c2nnc(SCC(=O)Nc3ccc4c(c3)oc3ccccc34)n2C)c(Cl)c1`, 3.17%; under `CC(CN1CCCC1)C(=O)NN` (configuration not stated), -2.99%.
Under `CC(C)NC(=S)N(C)C1(c2ccccc2Cl)CCCCC1=O` (configuration not stated) stands 2.06%.
In the case of `COC(=O)CCP(=O)(O)Cc1ccccc1CP(=O)(O)CCC(=O)OC`, the inhibition is 25.9% (active).
The same measure for `O=C(N/N=C\c1ccc[nH]1)C1COc2ccccc2O1` (configuration not stated): 9.36%; for `Cn1ncc(Br)c1C(=O)Nc1ccc(Br)cn1`: -3.07%; for `Cc1nn2c(=O)c(NC(=O)c3ccc(F)cc3)cnc2s1`: 6.66%.
Under `O=C(c1ccco1)N1CCN(C(c2ccccc2Cl)c2nnnn2Cc2ccco2)CC1` (configuration not stated) stands 2.33%; under `COC(=O)c1ccccc1NC(=O)CNC(=O)c1ccco1`, 7.08%.
Under `CSc1nnc2c3cc(C)ccc3n(Cc3ccccc3)c2n1` stands 1.58%; under `O=C1NC(=S)S/C1=C\c1coc2ccccc2c1=O`, 14.4%.
In the case of `COc1ccc(NC(=O)Nc2cccnc2)c(OC)c1`, the inhibition was 2.93%.
On to `C[C@H](NC(=O)c1ccco1)C(=O)Nc1ccc(S(=O)(=O)N2CCCC2)cc1`, for which the inhibition is -6.98%.
The same measure for `COc1cc(CNc2ccc(O)cc2)cc(Br)c1OCc1ccccc1F`: 7.46%; for `N#Cc1c(NC(=O)Cn2c(=O)oc3ccccc32)oc(-c2ccccc2)c1-c1ccccc1`: 4.71%.
The same measure for `O=C(Nc1nccs1)c1ccc(NC(=O)C2CC=CCC2C(=O)O)cc1` (configuration not stated): 8.55%.
Under `CCc1nnc(NS(=O)(=O)c2ccc(NC(=S)NC(=O)/C=C/c3ccc(C(C)C)cc3)cc2)s1` stands 19.8%; under `CCC(=O)NCc1cc(-c2nn(C)c(=O)c3ccccc23)ccc1C`, 3.73%; under `O=C1CC(SC(=Nc2ccccc2)Nc2ccccc2)C(=O)N1c1ccc(Cl)c(Cl)c1` (configuration not stated), -2.66%.
Take `CN(C(=O)c1c[nH]c(=O)cc1C(F)(F)F)c1ccc(Cl)c(Cl)c1`: the inhibition was -1.25%.
The same measure for `O=C(NC(Cc1ccccc1)c1nc2ccccc2[nH]1)C1CC(=O)N(c2ccc3c(c2)OCCO3)C1` (configuration not stated): 26% (active).
Consider `C=CCOc1ccc(C(=O)N(Cc2ccc(N(C)C)cc2)C2CCS(=O)(=O)C2)cc1` (configuration not stated), for which the inhibition is 13%.
Under `CCOc1ccc(-n2c(=O)[nH]cc(C(=O)N3CCc4ccccc43)c2=O)cc1` stands 1.21%.
The same measure for `NC(=O)CSc1nc2scc(-c3ccco3)c2c(=O)n1-c1ccccc1`: 18%; for `Cn1c(Cn2nnc(-c3ccccc3)n2)nnc1SCc1ccccc1Cl`: 0.85%; for `COc1ccc(/C(N)=N/OC(=O)c2ccc3c(c2)OCO3)cc1OC`: 1.74%.
The same measure for `CC1(C)CC(=O)C(/C=N/n2cnc3ccccc3c2=O)=C(O)C1`: 11.3%; for `CC1(C)Oc2ccc3ccc(=O)oc3c2-c2cnoc21`: 50.2%; for `COC(=O)c1ccc(-n2nnnc2SC)cc1`: 26.3% (active).
As to `C=CCNC(=O)/C(C#N)=C\c1cc(Cl)c(O)c(OCC)c1`, the inhibition was 1.82%.
As to `COC(=O)C1=C(N)Oc2cc(C)n(CCCn3ccnc3)c(=O)c2C1c1ccc(Cl)cc1` (configuration not stated), the inhibition was 27.9% (active).
Under `CCCCC(=O)NC(NC(=O)CCCC)c1ccc(OCC(C)C)c(OC)c1` stands 4.4%; under `O=C(NCC(c1cccs1)N1CCOCC1)c1ccc(Cl)s1` (configuration not stated), 7.44%.
Under `CCCCn1c(NS(=O)(=O)c2ccc(C)cc2)c(S(=O)(=O)c2ccccc2)c2nc3ccccc3nc21` stands 11.6%; under `CCOC(=O)C1=C(C)N(c2ccc(OC)cc2)C(=O)/C1=C\c1ccc(O)c(OCC)c1`, 4.43%; under `CC[C@@H]1CC=C[C@H]2[C@H]1C(=O)N(Cc1ccccc1)[C@H]2c1ccc(OC)c(Cl)c1`, 4.5%.
The same measure for `Cc1ccc(C(C(=O)NC2CCCC2)N(Cc2cccs2)C(=O)c2csnn2)o1` (configuration not stated): 7.36%.
On to `CC(C)Oc1ccc(NC(N)=O)cc1`, for which the inhibition is 4.7%.
Under `Oc1[nH]c2ccc(Br)cc2c1N=Nc1ccc(C(F)(F)F)cn1` stands 4.3%; under `COc1ccc(S(=O)(=O)Nc2cc(Sc3ncn[nH]3)c(O)c3ccccc23)cc1`, 24.3% (active); under `CN1CCc2c(sc3c2C(=O)NC(c2cccs2)N3)C1` (configuration not stated), 11.5%.
The same measure for `Cn1c(-c2ccc[nH]c2=O)nc2cc(Cl)ccc21`: 3.43%; for `CCc1nn(C(C)C(=O)NCCc2ccc(OC)c(OC)c2)c(=O)c2cc3occc3n12` (configuration not stated): 10.4%.
The same measure for `CC1=C(C(=O)Nc2ccccn2)C(c2ccc(N(C)C)cc2)n2ncnc2N1` (configuration not stated): -4.41%.
Consider `CS(=O)(=O)c1ccc(Cl)c(NC(=O)COC(=O)c2cccc(C#N)c2)c1`, for which the inhibition was 6.76%.
Under `O=C(O)CCCN1C(=O)/C(=C/C=C/c2ccco2)SC1=S` stands 7.29%.
Under `COc1cc(/C=C2\SC(=S)N(C(C(=O)O)c3ccccc3)C2=O)cc(OC)c1OC` (configuration not stated) stands 18.4%; under `Cc1ccc(Cn2c(SCCN3CCOCC3)nc3c2c(=O)n(C)c(=O)n3C)cc1`, 23.8% (active); under `COc1ccc(NC(=O)C(C)N2C(=O)c3ccccc3C2=O)cc1S(=O)(=O)N1CCOCC1` (configuration not stated), 9.37%.
Under `Cc1ccccc1NS(=O)(=O)c1cc(C(=O)N2CCCC2)ccc1C` stands 4.97%.
For `Cn1c(=O)c2c(nc(SCCN3CCOCC3)n2Cc2ccc(F)cc2)n(C)c1=O`, the inhibition is -1.46%.
